{"source": "PubChem BioAssay AID652197", "about": "(Broad Institute, 2013)", "note": "Several values for one entry are separate records, joined by “and”; a condition that tells them apart may be missing. Equal entries are not always repeated. Among all 340,000 compounds or so, about 500 (0.15%) were called active. The sample as a whole holds a higher share of actives than the screen did. A number with no mark means an inactive call.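 How the source made its calls: active means mean replicate inhibition of at least 30%, or all replicates individually reaching that 30% level; inactive means mean below 30% and not every replicate reaching it.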", "data": [{"target": "Endoplasmic reticulum aminopeptidase 1 (Homo sapiens) (UniProt Q9NZ08)", "sequence (Q9NZ08 whole entry, looked up)": "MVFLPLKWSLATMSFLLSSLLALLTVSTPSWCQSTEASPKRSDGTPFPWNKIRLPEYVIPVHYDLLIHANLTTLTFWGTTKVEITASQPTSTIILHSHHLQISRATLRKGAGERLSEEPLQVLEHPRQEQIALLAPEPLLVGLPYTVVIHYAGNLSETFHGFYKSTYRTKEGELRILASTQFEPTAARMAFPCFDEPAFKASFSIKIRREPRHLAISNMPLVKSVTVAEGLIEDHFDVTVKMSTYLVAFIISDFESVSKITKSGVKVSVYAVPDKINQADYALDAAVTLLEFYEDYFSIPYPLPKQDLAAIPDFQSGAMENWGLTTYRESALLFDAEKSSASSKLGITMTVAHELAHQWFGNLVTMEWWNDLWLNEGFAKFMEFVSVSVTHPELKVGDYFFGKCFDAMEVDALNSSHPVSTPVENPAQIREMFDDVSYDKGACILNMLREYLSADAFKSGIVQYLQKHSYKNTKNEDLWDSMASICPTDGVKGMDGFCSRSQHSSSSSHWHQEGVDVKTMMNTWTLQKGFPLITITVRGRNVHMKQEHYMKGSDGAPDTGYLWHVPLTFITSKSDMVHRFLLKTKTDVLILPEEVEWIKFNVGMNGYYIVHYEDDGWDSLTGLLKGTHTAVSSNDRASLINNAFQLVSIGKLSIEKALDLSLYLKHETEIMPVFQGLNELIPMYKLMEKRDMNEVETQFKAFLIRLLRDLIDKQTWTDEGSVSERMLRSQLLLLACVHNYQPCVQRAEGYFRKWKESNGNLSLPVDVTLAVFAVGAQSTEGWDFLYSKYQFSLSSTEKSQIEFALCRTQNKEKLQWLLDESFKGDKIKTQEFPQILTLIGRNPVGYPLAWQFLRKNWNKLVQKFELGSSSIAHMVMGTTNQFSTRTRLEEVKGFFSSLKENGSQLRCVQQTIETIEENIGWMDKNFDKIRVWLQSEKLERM", "test": "inhibition of ERAP1 peptide trimming enzyme – biochemical, single point, plate reader, primary screen (AID 652197);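 further: 0% = neutral control wells and 100% = L-leucinethiol positive control wells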", "settings": "recombinant ERAP1, Leu-AMC fluorescence, 60 min; at 10.7 µM; active compounds read high", "values": [{"molecule": "CO[C@@H]1CN(C)C(=O)c2cc(NC(=O)NC3CCCCC3)ccc2OC[C@@H](C)N(C(C)=O)C[C@H]1C", "inhibition": "1.39%"}, {"molecule": "CNC[C@H]1Oc2cc(-c3ccc(OC)cc3)ccc2S(=O)(=O)N([C@H](C)CO)C[C@@H]1C", "inhibition": "-1.76%"}, {"molecule": "O=C(OCC(=O)N1CCN(C(=O)c2ccco2)CC1)c1cccc(O)c1", "inhibition": "-0.23%"}, {"molecule": "O=C(Nc1ccccc1F)N1CC(=O)N2[C@@H](CO)[C@H](c3ccc(C#CC4CCCC4)cc3)[C@@H]2C1", "inhibition": "-1.61%"}, {"molecule": "CO[C@@H]1CN(C)C(=O)c2ccc(NC(=O)Nc3cc(F)ccc3F)cc2OC[C@@H](C)N(C)C[C@@H]1C", "inhibition": "2.65%"}, {"molecule": "O=C(C[C@H]1CC[C@H]2[C@@H](COC[C@H](O)CN2S(=O)(=O)c2cccc(F)c2)O1)NC1CCC1", "inhibition": "-1.89%"}, {"molecule": "C/C(Cc1ccccc1)=N\\NC(=O)CNC(=O)c1cccc(Br)c1", "inhibition": "7.75%"}, {"molecule": "CN(c1ccccc1)S(=O)(=O)c1cc(C(=O)OCC(=O)N2CCN(C(=O)c3ccco3)CC2)ccc1Cl", "inhibition": "60.1% (active)"}, {"molecule": "COc1cccc(-c2ccc([C@@H]3[C@@H](CO)N4C(=O)CN(C(=O)C5CCCCC5)C[C@H]34)cc2)c1", "inhibition": "-0.992%"}, {"molecule": "CCCc1nc(-c2cc3cc(C)ccc3[nH]c2=O)no1", "inhibition": "55.1% (active)"}, {"molecule": "O=C(NCCCNCc1ccccc1)c1ccc(/C=N/O)nc1", "inhibition": "4.32%"}, {"molecule": "O=C(N[C@H]1CC[C@@H](CCNS(=O)(=O)c2ccccc2)O[C@H]1CO)c1cccnc1", "inhibition": "-2.04%"}, {"molecule": "C[C@@H]1CCCCO[C@H](CN(C)C(=O)c2ccccc2)[C@H](C)CN([C@@H](C)CO)C(=O)c2cc(NC(=O)Nc3ccc4c(c3)OCO4)ccc2O1", "inhibition": "-5.55%"}, {"molecule": "COc1ccc(S(=O)(=O)N(C)C[C@@H]2Oc3ccc(NC(=O)C4CC4)cc3CC(=O)N([C@@H](C)CO)C[C@H]2C)cc1", "inhibition": "-1.45%"}, {"molecule": "COc1ccc(CC2c3cc(OC)c(OC)cc3CC[N+]2(C)CCC(=O)OCCCCCOC(=O)CC[N+]2(C)CCc3cc(OC)c(OC)cc3C2Cc2ccc(OC)c(OC)c2)cc1OC", "note": "(configuration not stated)", "inhibition": "-5.26%"}, {"molecule": "CC(=O)O[C@H]1CC[C@@]2(C)[C@@H](CC[C@@H]3[C@@H]2CC[C@]2(C)[C@@H](C(C)(C)O)C[C@@H]32)C1", "inhibition": "-4.42%"}, {"molecule": "O=C(C[C@H]1CC[C@H]2[C@@H](COC[C@@H](O)CN2C(=O)Nc2ccc(C(F)(F)F)cc2)O1)NC1Cc2ccccc2C1", "inhibition": "3.19%"}, {"molecule": "CCCc1cn(CC[C@@H]2CC[C@H](NS(=O)(=O)c3ccccc3Cl)[C@H](CO)O2)nn1", "inhibition": "4.02%"}, {"molecule": "O=C(Nc1cccc(F)c1)N1CC(=O)N2[C@H](C1)[C@H](c1ccc(-c3ccccc3F)cc1)[C@@H]2CO", "inhibition": "0.092%"}, {"molecule": "O=C(CCN1CCCCC1)NCC[C@H]1CC[C@@H](NC(=O)C2CCOCC2)[C@H](CO)O1", "inhibition": "3.14%"}, {"molecule": "CCC(CC)NC(=O)/C=C/c1cccc([N+](=O)[O-])c1", "inhibition": "4.03%"}, {"molecule": "CN(C)C(=O)C[C@@H]1C[C@H]2c3cc(NC(=O)Nc4ccccc4F)ccc3O[C@H]2[C@@H](CO)O1", "inhibition": "-1.15%"}, {"molecule": "CO[C@@H]1CN(C)C(=O)c2cc(NC(=O)C3CCOCC3)ccc2OC[C@@H](C)NC[C@@H]1C", "inhibition": "1.93%"}, {"molecule": "Cc1nc2cccnc2nc1C", "inhibition": "1.29%"}, {"molecule": "COc1ccc(C#Cc2cnc3c(c2)C(=O)N([C@H](C)CO)C[C@@H](C)[C@@H](CN(C)C(=O)CN(C)C)O3)cc1", "inhibition": "6.88%"}, {"molecule": "COc1ccc2c3c(n(C)c2c1)[C@@H](CO)N(C(=O)CN1CCOCC1)CC31CCN(C(=O)C2CC2)CC1", "inhibition": "-0.976%"}, {"molecule": "CN1C(=O)c2cc(NS(=O)(=O)CC(F)(F)F)ccc2OC[C@H]2O[C@@H](CC(=O)NCc3ccc(Cl)c(Cl)c3)CC[C@@H]21", "inhibition": "-2.14%"}, {"molecule": "C[C@@H](NC(=O)C[C@H]1C=C[C@@H](NC(=O)CN2CCOCC2)[C@@H](CO)O1)c1ccccc1", "inhibition": "9%"}, {"molecule": "COc1ccc(NC(=O)N(C)C[C@@H]2OCCCC[C@@H](C)Oc3ccc(NS(C)(=O)=O)cc3C(=O)N([C@@H](C)CO)C[C@H]2C)cc1", "inhibition": "4.38%"}, {"molecule": "C[C@H]1CN([C@@H](C)CO)C(=O)c2cc(NS(=O)(=O)c3cccs3)ccc2O[C@@H]1CN(C)C(=O)Nc1ccccc1", "inhibition": "-2.47%"}, {"molecule": "O=C(C[C@@H]1CC[C@@H]2[C@H](COC[C@H](O)CN2C(=O)c2ccncc2)O1)NCc1cc(F)cc(F)c1", "inhibition": "-4.11%"}, {"molecule": "COCCNC(=O)c1snc2ccc(Cl)cc12", "inhibition": "-4.43%"}, {"molecule": "COc1ccc(NC(=O)Nc2ccc3c(c2)C(=O)N([C@@H](C)CO)C[C@@H](C)[C@H](CN(C)S(=O)(=O)c2cccs2)O3)cc1", "inhibition": "2.02%"}, {"molecule": "C[C@H]1CN([C@@H](C)CO)C(=O)c2cc(NC(=O)Cn3cnnn3)ccc2O[C@H]1CN(C)S(C)(=O)=O", "inhibition": "-0.7%"}, {"molecule": "Cc1nc2ccc(N)nc2nc1C", "inhibition": "31.2% (active)"}, {"molecule": "O=C(C[C@H]1CC[C@H]2NC[C@@H](O)COC[C@@H]2O1)NCCN1CCCC1", "inhibition": "1.06%"}, {"molecule": "O=C(C[C@@H]1CC[C@H](NC(=O)NC2CCCCC2)[C@H](CO)O1)NCc1ccc(F)cc1", "inhibition": "0.011%"}, {"molecule": "O=C(Cc1ccccc1)N1CC[C@@H]2[C@H](CO)Nc3ccc(-c4ccccc4)cc3[C@@H]21", "inhibition": "4.96%"}, {"molecule": "N#C[C@@H]1[C@H](c2ccccc2-c2ccccc2F)[C@@H](CO)N1C(=O)C1CCOCC1", "inhibition": "0.396%"}, {"molecule": "CN(C)C(=O)c1cccc(-c2ccc([C@H]3[C@@H](CO)N4C(=O)CN(C(=O)C5CC5)C[C@@H]34)cc2)c1", "inhibition": "0.435%"}, {"molecule": "COc1ccc2c(c1)c(=Cc1ccc(N(C)C)cc1)c1cc(-c3ccccc3)[n+](C)n12", "inhibition": "48.3% (active)"}, {"molecule": "COc1ccccc1S(=O)(=O)N[C@@H]1C=C[C@H](CC(=O)NCc2cccc(F)c2)O[C@H]1CO", "inhibition": "0.371%"}, {"molecule": "COc1cccc2c1C(=O)c1c(O)c3c(c(O)c1C2=O)CC(O)(C(C)=NNC(=O)c1ccc(Cl)c(Cl)c1)CC3OC1CC(N)C(O)C(C)O1", "note": "(configuration not stated)", "inhibition": "42% (active)"}, {"molecule": "Cc1noc(C)c1NC(=O)N(C)C[C@@H]1OCCCC[C@H](C)Oc2ccc(NC(=O)C3CCCCC3)cc2C(=O)N([C@H](C)CO)C[C@@H]1C", "inhibition": "1.95%"}, {"molecule": "O=C(C[C@@H]1C=C[C@H](NC(=O)C2CCC2)[C@@H](CO)O1)NCC1CC1", "inhibition": "0.604%"}, {"molecule": "O=C1CNC[C@H]2[C@@H](c3ccc(C4=CCCC4)cc3)[C@@H](CO)N12", "inhibition": "-1.67%"}, {"molecule": "CO[C@@H](CN(C)S(=O)(=O)c1ccccc1)[C@H](C)CN(Cc1ccccc1Cl)[C@H](C)CO", "inhibition": "-0.894%"}, {"molecule": "Cc1noc(C)c1S(=O)(=O)Nc1cccc2c1O[C@@H](CN(C)S(=O)(=O)c1cn(C)cn1)[C@@H](C)CN([C@H](C)CO)C2=O", "inhibition": "1.15%"}, {"molecule": "COc1ccc2c3c([nH]c2c1)[C@H](CO)N(C(=O)C1CCC1)CC31CCN(Cc2cccc(F)c2)CC1", "inhibition": "0.436%"}, {"molecule": "CC(C)NC(=O)N(C)C[C@@H]1Oc2ccc(N(C)C)cc2CC(=O)N([C@H](C)CO)C[C@@H]1C", "inhibition": "2.87%"}, {"molecule": "C[C@H]1CCCCO[C@H](CN(C)C(=O)NC2CCCCC2)[C@@H](C)CN([C@@H](C)CO)C(=O)c2cc(NC(=O)Nc3ccc4c(c3)OCO4)ccc2O1", "inhibition": "-0.479%"}, {"molecule": "O=C(Nc1ccccc1F)N[C@@H]1CC[C@@H](CCNC(=O)C2CC2)O[C@H]1CO", "inhibition": "-0.77%"}, {"molecule": "C[C@@H]1CCCCO[C@H](CN(C)Cc2ccc(C(F)(F)F)cc2)[C@@H](C)CN([C@@H](C)CO)C(=O)c2cc(NC(=O)c3ccncc3)ccc2O1", "inhibition": "-3.82%"}, {"molecule": "O=C(CN1C(=O)NC2(CCCCC2)C1=O)N1CCN(C(=O)c2cccs2)CC1", "inhibition": "37.4% (active)"}, {"molecule": "CN(C)C(=O)c1cccc(-c2ccc([C@H]3[C@H]4CN(C(=O)Cc5ccccc5)CC(=O)N4[C@H]3CO)cc2)c1", "inhibition": "1.83%"}, {"molecule": "O=C(O)C[C@@H]1C[C@@H]2c3cc(NC(=O)NC4CCCC4)ccc3O[C@@H]2[C@H](CO)O1", "inhibition": "0.604%"}, {"molecule": "CC(C)c1cn(CC[C@@H]2CC[C@@H](NC(=O)C3CC3)[C@H](CO)O2)nn1", "inhibition": "-4.66%"}, {"molecule": "C[C@@H]1CN([C@H](C)CO)C(=O)c2cc(NC(=O)c3ccncc3)ccc2O[C@@H](C)CCCCO[C@@H]1CN(C)CC1CC1", "inhibition": "-0.674%"}, {"molecule": "C/C=C/c1ccc([C@H]2[C@H](CO)N(C(=O)CN(C)C)C23CN(C(=O)C2CC2)C3)cc1", "inhibition": "-1.65%"}, {"molecule": "O=C(Nc1ccccc1F)N1CC(=O)N2[C@H](CO)[C@H](c3ccc(C#CC4CC4)cc3)[C@@H]2C1", "inhibition": "-1.09%"}, {"molecule": "COc1ccccc1C#Cc1ccc([C@@H]2[C@H](CO)N3CCCCN(CCC(F)(F)F)C[C@@H]23)cc1", "inhibition": "-1.03%"}, {"molecule": "Cc1ccc(-c2ccc(C3[C@H]4CNC[C@@H]3N4S(=O)(=O)c3ccccc3C)cc2)cc1", "note": "(some centres not stated)", "inhibition": "1.57% and -0.081%"}, {"molecule": "CC(=O)N(C1=C(Cl)C(=O)c2ccccc2C1=O)c1ccc(C(=O)O)cc1", "inhibition": "84.4% (active)"}, {"molecule": "C[C@H]([C@@H](O)[C@@H](O)[C@@H](C)C(C)(C)C)[C@H]1CC[C@H]2C3CC[C@H]4C[C@H](OS(=O)(=O)O)[C@@H](OS(=O)(=O)O)C[C@]4(C)[C@H]3CC[C@]12C", "note": "(some centres not stated)", "inhibition": "51.7% (active)"}, {"molecule": "Cc1noc(C)c1NC(=O)Nc1ccc2c(c1)C(=O)N([C@H](C)CO)C[C@H](C)[C@@H](CN(C)S(C)(=O)=O)OCCCC[C@H](C)O2", "inhibition": "-4.94%"}, {"molecule": "COc1ccc(CCn2c(=N)c(C(=O)NCC3CCCO3)cc3c(=O)n4cccc(C)c4nc32)cc1OC", "note": "(configuration not stated)", "inhibition": "1.75%"}, {"molecule": "COc1ccc(NC(=O)N2CC(=O)N3[C@H](CO)[C@@H](c4ccc(C#CCC5CCCC5)cc4)[C@H]3C2)cc1", "inhibition": "-1.79%"}]}]}
